# In the supplement of paper PMC4954754:
# ± gives the uncertainty stated by the source.
# System: HEK293T-Rex ERSE-FLuc
# Test: ERSE-FLuc reporter activation, triplicate confirmation, relative to 500 nM thapsigargin (% of thapsigargin); higher = stronger ATF6/ERSE reporter activation
# Conditions: 6.8 µM; 18 h; screen: confirmation
# Procedure: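 HEK293T-Rex cells stably expressing the ERSE-firefly luciferase (BiP promoter, ATF6-preferring) or XBP1-splicing Renilla luciferase (IRE1/XBP1s) reporter, 1536-well plates, compound at 6.8 µM for 18 hr at 37 °C; luminescence read […] and expressed as % activation = 100*(compound - median DMSO)/(median 500 nM thapsigargin - median DMSO). Primary screen was single-pass; confirmation screen in triplicate (mean ± SD).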
row,SMILES,ERSE-FLuc reporter activation
1,Cc1ccc(O)c(NC(=O)CSc2ccccc2)c1,51.1 ± 12
2,CC(=Nc1ccc(O)cc1)c1sc2ccccc2c1O,27.4 ± 4.2
3,Oc1cccc(/C=N/Nc2ccc(Cl)nn2)c1O,35 ± 6
4,N#C/C(=C(/O)c1cc(-c2ccccc2)nc2ccccc12)c1nc2ccccc2[nH]1,31.1 ± 13
5,CC(Oc1ccc(Cl)cc1Cl)C(=O)NNC(=O)c1ccc(O)c(O)c1 (stereo unspecified),28.5 ± 5.5
6,O=C(COC(=O)c1cc(O)c(O)c(O)c1)Nc1ccc(Br)cc1F,57.9 ± 11
7,O=C1N/C(=C/c2ccc(O)cc2)C(=O)N1c1ccccc1,66.4 ± 15
8,Cc1ccc(/C=N/NC(=O)c2cccc(Cl)c2)cc1,31.9 ± 1.9
9,CN(C)c1ccc(/C=C/C(=O)NC(=O)c2ccccc2OC(=O)c2ccccc2)cc1,26.9 ± 8.8
10,Cc1ccc(O)c(NC(=O)c2cc(-c3ccco3)on2)c1,74.4 ± 8.9
11,O=C1N/C(=C/c2ccc(O)cc2)C(=O)N1c1cccc(Cl)c1,68.2 ± 5.7
12,Cc1cc2nc(/C(C#N)=C/c3ccco3)[nH]c2cc1C,34.1 ± 8.6
13,Cc1ccc(O)c(NC(=O)c2cc(-c3ccc(O)cc3)on2)c1,54.1 ± 9
14,O=C(N/N=C\C(Br)=C\c1ccccc1)c1n[nH]c2c1CCCC2,35 ± 4.1
15,Oc1cccc(Nc2nc(-c3ccc(O)c(O)c3)cs2)c1,26.1 ± 6.7
16,O=c1[nH]c(COc2ccccc2)nc2sc3c(c12)CCCC3,39 ± 5.3
17,O=c1[nH]c(/C=C2\C=Nc3ccccc32)c(O)n1-c1cccc(Cl)c1,58.7 ± 9.3
18,Cc1ccccc1-c1cc(=O)c2cc(Cl)ccc2o1,25.5 ± 3.8

row,SMILES,ERSE-FLuc reporter activation
1,C(=C\c1ccccc1)/C=N/Nc1nc2ccccc2[nH]1,27.2 ± 3.8
2,CCOc1cc(C2C(C(=O)OC3CCCCC3)=C(C)NC3=C2C(=O)CC(c2ccc(OC)cc2)C3)cc(Br)c1O (stereo unspecified),27.2 ± 9.1
3,CC(C)c1ccc(/C=N\NC(=O)c2ccccc2)cc1,27.4 ± 3.1
4,CCCc1cc(C(=O)Nc2cc(C)ccc2O)no1,83.4 ± 6.3
5,CCN(CC)c1ccc(NC(=O)c2cccc(OC)c2)cc1,26.1 ± 1.1
6,CC(=O)Oc1ccc2cc(NC(=O)c3ccc(C)cc3)c(=O)oc2c1,29.7 ± 6
7,COc1cccc(-c2cc(C(=O)Nc3cc(C)ccc3O)no2)c1,43.9 ± 11
8,COc1cccc(-c2nc3ccc(N)cc3[nH]2)c1,32.8 ± 4.8
9,CN(c1ccccc1)S(=O)(=O)c1cccc(C(=O)NCCc2ccc(O)c(O)c2)c1,44.7 ± 3.8
10,COc1cccc(-c2cc(C(=O)Nc3cc(C)ccc3O)on2)c1,34.2 ± 8.4
11,C=CCNC(=O)c1cc(-c2ccccc2)on1,43.4 ± 5
12,Cc1cc(C)nc(/N=C(\N)Nc2ccc(OCc3ccccc3)cc2)n1,53.1 ± 14
13,Oc1ccc(/C=N/Nc2cccc3cccnc23)c(O)c1,40.8 ± 12
14,CN(C)c1ccc(C2C(C#N)=C(N)Oc3c2sc2ccccc32)cc1[N+](=O)[O-] (stereo unspecified),26 ± 0.29
15,NN1C(=O)/C(=C/c2ccc(O)c(O)c2)SC1=S,38.3 ± 1
16,Nc1ccc2nc(/C=C/c3ccccc3)[nH]c2c1,36.7 ± 5.2
17,Cc1ccc(O)c(NC(=O)c2cc(C(C)C)on2)c1,44.6 ± 1.3
18,N#C/C(=C\c1ccc(O)c(O)c1)c1nc2ccccc2[nH]1,34.3 ± 1.3
